The source of these data is article PMC7862700, “An all-to-all approach to the identification of sequence-specific readers for epigenetic DNA modifications on cytosine”.

What all share (assay): DAPPL (digital affinity profiling via proximity ligation, sequencing); 10 mM Tris-HCl pH 7.5, 50 mM NaCl, 1 mM DTT, 4% glycerol, room temperature, 30 min; GST-TFs on glutathione beads, 16-mer random dsDNA library, 0.1% formaldehyde crosslink after washing; high values mean tight binding
One test deals with T1, FEV (Homo sapiens, UniProt Q99581 1-238).
T1 sequence: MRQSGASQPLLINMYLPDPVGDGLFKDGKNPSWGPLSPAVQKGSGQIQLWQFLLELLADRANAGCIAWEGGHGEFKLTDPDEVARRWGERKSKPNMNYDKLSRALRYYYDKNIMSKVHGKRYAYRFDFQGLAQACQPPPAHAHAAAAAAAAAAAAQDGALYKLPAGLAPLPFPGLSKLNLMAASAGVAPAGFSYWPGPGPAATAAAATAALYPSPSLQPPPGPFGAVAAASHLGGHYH
As to conditions: protein: recombinant; tags: N-terminal GST; dsDNA, one strand shown. The procedure, abridged: (§1)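 Human transcription factors carrying a GST fusion were produced in yeast, bound to glutathione beads, tagged with DNA barcodes and pooled together with a tag-only sample. Each pool was held with 200 nmole of a random double-stranded 16-mer DNA library in Tris/NaCl/DTT/glycerol buffer for 30 min at room temperature, then washed, crosslinked in 0.1% formaldehyde, proximity-ligated with BsaI/T4 ligase (1 h, 37 °C), PCR-amplified and sequenced on an Illumina NextSeq500. Binding signal is the read frequency of each hexamer for a given factor divided by its frequency in the tag-only sample.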

Another test concerns the target ETV5 (Homo sapiens, UniProt P41161 1-510). As to conditions: protein: recombinant; tags: N-terminal GST; dsDNA, one strand shown. In a few lines: as §1
In a further test the target is HSF1 (Homo sapiens, UniProt Q00613 1-529). As to conditions: protein: recombinant; tags: N-terminal GST; chain copies: 3; dsDNA, one strand shown. In a few lines: as §1
Sequence of HSF1 (Q00613 whole entry): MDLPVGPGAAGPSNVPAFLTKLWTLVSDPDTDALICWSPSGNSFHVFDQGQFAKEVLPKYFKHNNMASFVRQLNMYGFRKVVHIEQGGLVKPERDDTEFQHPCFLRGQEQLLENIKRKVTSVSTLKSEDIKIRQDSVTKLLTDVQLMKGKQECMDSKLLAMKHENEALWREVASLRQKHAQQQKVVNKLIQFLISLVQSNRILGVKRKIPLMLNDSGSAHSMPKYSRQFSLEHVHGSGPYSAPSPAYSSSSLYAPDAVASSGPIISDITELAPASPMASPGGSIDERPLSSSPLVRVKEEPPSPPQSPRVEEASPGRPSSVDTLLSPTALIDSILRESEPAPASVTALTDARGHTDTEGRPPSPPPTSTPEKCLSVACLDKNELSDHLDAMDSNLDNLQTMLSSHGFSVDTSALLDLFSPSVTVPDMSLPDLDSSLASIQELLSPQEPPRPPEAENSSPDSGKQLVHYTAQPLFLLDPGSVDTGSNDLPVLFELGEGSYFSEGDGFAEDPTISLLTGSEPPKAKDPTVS
In a further test the target is T2, SPIC (Homo sapiens, UniProt Q8N5J4 1-248).
T2 sequence: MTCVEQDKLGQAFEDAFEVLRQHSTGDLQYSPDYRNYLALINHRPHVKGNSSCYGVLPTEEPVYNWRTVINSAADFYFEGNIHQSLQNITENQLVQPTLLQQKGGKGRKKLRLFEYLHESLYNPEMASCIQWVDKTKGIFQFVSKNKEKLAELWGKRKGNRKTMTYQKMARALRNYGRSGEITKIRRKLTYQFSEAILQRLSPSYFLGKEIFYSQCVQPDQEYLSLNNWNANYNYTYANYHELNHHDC
As to conditions: protein: recombinant; tags: N-terminal GST; dsDNA, one strand shown. The procedure, abridged: as §1

In the next test the target is ELF4 (Homo sapiens, UniProt Q99607 1-663). As to conditions: protein: recombinant; tags: N-terminal GST; dsDNA, one strand shown. In a few lines: as §1
Sequence of ELF4 (Q99607 whole entry): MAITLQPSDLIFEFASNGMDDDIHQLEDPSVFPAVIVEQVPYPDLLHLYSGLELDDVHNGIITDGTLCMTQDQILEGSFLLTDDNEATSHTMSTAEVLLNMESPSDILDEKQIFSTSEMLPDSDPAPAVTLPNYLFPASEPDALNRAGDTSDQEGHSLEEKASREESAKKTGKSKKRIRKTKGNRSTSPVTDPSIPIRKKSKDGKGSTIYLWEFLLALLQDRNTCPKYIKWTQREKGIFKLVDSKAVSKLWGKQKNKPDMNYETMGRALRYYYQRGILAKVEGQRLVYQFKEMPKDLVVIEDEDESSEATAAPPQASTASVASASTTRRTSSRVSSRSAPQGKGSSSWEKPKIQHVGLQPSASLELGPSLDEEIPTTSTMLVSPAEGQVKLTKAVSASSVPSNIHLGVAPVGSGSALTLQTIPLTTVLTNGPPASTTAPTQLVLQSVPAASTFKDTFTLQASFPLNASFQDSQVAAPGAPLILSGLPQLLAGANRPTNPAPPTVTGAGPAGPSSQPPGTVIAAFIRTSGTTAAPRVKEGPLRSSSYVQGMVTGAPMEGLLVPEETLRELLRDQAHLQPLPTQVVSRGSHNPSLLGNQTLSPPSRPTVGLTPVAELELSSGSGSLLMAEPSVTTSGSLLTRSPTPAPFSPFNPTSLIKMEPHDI
In another test the target is T3, ELK4 (Homo sapiens, UniProt P28324-2 1-405).
T3 sequence: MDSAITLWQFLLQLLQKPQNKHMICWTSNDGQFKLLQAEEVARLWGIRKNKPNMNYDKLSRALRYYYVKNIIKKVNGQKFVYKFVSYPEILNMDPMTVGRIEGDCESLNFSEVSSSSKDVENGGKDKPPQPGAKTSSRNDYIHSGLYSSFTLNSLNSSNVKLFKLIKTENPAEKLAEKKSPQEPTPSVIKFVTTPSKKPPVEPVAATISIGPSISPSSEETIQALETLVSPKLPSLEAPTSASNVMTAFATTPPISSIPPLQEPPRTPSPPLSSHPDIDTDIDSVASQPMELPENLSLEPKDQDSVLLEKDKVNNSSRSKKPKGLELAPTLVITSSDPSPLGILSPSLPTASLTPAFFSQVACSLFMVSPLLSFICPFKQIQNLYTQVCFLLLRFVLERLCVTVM
As to conditions: protein: recombinant; tags: N-terminal GST; dsDNA, one strand shown. In a few lines:
as §1

The target in the next test is T4, ETV2 (Homo sapiens, UniProt O00321 1-342).
T4 sequence: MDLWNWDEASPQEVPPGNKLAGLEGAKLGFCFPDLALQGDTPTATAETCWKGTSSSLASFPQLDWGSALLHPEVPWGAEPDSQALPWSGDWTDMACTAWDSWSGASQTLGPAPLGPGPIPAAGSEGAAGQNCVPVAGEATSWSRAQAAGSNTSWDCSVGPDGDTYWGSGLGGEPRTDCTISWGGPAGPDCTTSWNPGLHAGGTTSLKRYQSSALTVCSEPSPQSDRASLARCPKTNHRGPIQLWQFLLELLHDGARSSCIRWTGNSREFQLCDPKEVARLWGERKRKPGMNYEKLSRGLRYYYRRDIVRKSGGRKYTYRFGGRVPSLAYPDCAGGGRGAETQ
As to conditions: protein: recombinant; tags: N-terminal GST; dsDNA, one strand shown. The procedure, abridged: as §1

A further test deals with T5, ELF3 (Homo sapiens, UniProt P78545 1-371).
T5 sequence: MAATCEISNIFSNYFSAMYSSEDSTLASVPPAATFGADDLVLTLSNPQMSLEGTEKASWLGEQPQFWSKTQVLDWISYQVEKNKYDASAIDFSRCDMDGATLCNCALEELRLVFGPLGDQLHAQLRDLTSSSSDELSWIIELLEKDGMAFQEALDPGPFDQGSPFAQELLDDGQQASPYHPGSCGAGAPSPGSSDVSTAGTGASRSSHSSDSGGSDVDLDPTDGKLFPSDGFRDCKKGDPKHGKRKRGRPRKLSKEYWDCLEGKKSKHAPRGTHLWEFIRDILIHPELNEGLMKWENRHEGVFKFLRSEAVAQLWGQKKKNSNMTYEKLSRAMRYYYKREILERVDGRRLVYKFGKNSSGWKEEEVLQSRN
As to conditions: protein: recombinant; tags: N-terminal GST; dsDNA, one strand shown. In a few lines:
as §1

In a further test the target is CRX (Homo sapiens, UniProt O43186 1-299). As to conditions: protein: recombinant; tags: N-terminal GST; dsDNA, one strand shown. The procedure, abridged: as §1
Sequence of CRX (O43186 whole entry): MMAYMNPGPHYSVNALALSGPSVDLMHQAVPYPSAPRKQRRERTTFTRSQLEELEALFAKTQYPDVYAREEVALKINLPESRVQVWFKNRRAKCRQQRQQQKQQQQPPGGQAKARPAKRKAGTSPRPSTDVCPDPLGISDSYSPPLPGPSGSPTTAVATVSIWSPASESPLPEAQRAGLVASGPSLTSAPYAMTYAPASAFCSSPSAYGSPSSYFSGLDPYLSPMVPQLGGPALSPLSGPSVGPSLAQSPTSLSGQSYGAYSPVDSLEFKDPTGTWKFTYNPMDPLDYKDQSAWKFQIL
The next test addresses ETV1 (Homo sapiens, UniProt P50549 1-477). As to conditions: protein: recombinant; tags: N-terminal GST; dsDNA, one strand shown. In a few lines:
as §1

For the next test, the target named is T6, ERF (Homo sapiens, UniProt P50548 1-548).
T6 sequence: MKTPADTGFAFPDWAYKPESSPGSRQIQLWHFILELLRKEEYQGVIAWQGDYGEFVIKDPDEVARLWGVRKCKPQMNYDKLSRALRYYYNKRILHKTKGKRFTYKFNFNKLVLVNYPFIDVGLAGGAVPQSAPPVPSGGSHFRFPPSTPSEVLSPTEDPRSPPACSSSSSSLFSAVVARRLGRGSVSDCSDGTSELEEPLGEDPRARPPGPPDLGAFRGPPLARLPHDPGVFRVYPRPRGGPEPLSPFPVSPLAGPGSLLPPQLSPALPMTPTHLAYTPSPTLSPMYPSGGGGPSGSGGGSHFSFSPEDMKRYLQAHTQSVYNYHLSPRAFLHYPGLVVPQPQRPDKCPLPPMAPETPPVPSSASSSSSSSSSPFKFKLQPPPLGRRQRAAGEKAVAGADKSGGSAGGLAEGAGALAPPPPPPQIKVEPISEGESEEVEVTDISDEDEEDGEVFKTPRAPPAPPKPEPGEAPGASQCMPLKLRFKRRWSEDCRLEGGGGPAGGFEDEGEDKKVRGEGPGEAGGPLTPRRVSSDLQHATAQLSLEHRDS
As to conditions: protein: recombinant; tags: N-terminal GST; dsDNA, one strand shown. In a few lines:
as §1

Another test deals with T7, ETV3L (Homo sapiens, UniProt Q6ZN32 1-361).
T7 sequence: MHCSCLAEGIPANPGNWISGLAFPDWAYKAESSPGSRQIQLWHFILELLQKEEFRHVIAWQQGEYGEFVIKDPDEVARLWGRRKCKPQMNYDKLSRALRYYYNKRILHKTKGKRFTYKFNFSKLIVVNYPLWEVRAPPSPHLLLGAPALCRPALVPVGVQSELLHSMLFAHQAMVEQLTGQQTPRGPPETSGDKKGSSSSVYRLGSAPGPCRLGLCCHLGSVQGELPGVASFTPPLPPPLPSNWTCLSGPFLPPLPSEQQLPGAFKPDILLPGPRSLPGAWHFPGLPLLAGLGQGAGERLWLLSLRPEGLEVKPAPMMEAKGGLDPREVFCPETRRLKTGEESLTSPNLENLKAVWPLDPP
As to conditions: protein: recombinant; tags: N-terminal GST; dsDNA, one strand shown. The procedure, abridged: as §1

The next test addresses T8, ETS2 (Homo sapiens, UniProt P15036 1-469).
T8 sequence: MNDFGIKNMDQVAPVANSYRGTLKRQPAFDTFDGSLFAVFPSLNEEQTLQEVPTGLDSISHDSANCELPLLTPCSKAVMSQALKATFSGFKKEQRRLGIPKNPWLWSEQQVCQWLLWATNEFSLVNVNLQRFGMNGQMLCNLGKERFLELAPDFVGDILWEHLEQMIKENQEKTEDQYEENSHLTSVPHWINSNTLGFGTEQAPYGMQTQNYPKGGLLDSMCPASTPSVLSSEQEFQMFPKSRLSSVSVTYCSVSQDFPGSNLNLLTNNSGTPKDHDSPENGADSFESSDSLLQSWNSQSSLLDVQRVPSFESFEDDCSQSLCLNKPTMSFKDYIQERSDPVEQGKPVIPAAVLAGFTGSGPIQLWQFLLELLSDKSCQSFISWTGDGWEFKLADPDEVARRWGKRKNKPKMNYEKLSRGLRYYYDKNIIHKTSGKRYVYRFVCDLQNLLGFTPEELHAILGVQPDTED
As to conditions: protein: recombinant; tags: N-terminal GST; dsDNA, one strand shown. The procedure, abridged:
as §1

The target in the next test is T9, SPDEF (Homo sapiens, UniProt O95238 1-335).
T9 sequence: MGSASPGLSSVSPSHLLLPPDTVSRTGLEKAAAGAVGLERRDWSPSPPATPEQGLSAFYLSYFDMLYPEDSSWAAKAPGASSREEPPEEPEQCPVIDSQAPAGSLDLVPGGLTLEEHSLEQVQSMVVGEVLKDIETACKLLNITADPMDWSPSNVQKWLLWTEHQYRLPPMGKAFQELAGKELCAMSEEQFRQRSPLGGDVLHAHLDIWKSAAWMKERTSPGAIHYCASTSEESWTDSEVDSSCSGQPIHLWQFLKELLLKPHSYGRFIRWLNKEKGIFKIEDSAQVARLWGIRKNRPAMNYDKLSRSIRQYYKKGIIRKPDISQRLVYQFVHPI
As to conditions: protein: recombinant; tags: N-terminal GST; dsDNA, one strand shown. The procedure, abridged: as §1

The next test addresses T10, ETV7 (Homo sapiens, UniProt Q9Y603 1-341).
T10 sequence: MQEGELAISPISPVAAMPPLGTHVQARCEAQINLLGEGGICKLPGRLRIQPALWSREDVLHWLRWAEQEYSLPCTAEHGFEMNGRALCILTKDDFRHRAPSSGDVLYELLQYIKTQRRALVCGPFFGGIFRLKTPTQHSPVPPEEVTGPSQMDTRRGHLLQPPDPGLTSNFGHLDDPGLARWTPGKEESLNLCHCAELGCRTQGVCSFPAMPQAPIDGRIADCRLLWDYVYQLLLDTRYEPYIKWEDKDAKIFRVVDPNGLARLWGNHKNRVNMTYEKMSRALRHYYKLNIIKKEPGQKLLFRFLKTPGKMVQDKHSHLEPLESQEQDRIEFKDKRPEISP
As to conditions: protein: recombinant; tags: N-terminal GST; dsDNA, one strand shown. The procedure, abridged: as §1

A further test has as its target T11, ELF5 (Homo sapiens, UniProt Q9UKW6-2 1-255).
T11 sequence: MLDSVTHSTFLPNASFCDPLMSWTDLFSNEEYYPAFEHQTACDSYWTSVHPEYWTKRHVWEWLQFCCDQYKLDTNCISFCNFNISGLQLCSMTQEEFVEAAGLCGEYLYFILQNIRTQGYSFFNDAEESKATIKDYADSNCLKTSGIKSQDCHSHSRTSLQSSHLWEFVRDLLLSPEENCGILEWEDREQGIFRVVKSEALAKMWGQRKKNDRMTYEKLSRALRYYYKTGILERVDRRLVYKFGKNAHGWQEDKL
As to conditions: protein: recombinant; tags: N-terminal GST; dsDNA, one strand shown. In a few lines:
as §1

In another test the target is T12, ETV3 (Homo sapiens, UniProt P41162-2 1-143).
T12 sequence: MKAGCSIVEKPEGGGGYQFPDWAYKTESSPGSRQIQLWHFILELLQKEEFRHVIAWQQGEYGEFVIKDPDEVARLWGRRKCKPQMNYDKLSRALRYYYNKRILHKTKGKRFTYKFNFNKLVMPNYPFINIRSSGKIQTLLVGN
As to conditions: protein: recombinant; tags: N-terminal GST; dsDNA, one strand shown. The procedure, abridged: as §1

A further test has as its target ETV6 (Homo sapiens, UniProt P41212 1-452). As to conditions: protein: recombinant; tags: N-terminal GST; dsDNA, one strand shown. The procedure, abridged:
as §1

Sequence of ETV1 (P50549 whole entry): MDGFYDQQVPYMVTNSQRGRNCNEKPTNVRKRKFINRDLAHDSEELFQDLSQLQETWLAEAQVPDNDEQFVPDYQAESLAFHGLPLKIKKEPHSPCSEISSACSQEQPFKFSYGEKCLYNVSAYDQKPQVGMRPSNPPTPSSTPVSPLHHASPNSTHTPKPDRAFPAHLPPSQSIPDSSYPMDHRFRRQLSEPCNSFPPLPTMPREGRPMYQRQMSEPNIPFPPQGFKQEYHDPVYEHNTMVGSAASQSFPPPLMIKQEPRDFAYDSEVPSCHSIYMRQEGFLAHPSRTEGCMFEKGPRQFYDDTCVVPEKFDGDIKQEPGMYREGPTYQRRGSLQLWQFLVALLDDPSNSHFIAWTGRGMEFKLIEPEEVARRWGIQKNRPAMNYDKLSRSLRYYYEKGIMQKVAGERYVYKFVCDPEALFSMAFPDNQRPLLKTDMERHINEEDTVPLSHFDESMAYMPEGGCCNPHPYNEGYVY
Sequence of ETV6 (P41212 whole entry): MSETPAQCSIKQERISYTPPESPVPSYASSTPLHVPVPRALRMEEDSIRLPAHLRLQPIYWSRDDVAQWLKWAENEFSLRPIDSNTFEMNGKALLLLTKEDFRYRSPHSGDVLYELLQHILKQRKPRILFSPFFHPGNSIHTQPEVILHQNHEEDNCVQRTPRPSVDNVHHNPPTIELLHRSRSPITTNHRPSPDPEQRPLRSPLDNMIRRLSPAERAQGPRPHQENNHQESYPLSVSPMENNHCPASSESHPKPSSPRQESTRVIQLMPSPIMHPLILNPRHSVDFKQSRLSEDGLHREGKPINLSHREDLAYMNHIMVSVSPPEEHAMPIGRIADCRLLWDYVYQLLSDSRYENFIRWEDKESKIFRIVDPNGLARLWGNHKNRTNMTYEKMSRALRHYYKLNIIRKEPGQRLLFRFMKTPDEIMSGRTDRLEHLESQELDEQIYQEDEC
Sequence of ETV5 (P41161 whole entry): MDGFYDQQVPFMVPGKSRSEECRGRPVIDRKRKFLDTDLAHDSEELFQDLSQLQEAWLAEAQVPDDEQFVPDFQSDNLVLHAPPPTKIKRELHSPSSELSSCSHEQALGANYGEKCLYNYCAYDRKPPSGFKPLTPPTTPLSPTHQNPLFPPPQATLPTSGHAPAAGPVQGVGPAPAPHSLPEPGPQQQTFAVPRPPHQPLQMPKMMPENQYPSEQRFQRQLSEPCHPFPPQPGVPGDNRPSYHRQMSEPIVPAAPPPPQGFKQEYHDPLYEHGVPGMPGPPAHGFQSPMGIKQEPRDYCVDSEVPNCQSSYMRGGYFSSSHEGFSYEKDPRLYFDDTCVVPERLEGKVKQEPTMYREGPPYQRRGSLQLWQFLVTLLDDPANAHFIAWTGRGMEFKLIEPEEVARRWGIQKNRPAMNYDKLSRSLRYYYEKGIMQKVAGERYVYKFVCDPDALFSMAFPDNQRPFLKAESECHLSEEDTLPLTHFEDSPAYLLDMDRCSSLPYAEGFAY

In the case of AGCTTT, the binding signal is 1.08 fold enrichment (6-mer frequency, TF over GST control) in the test with FEV; 1.18 fold enrichment (6-mer frequency, TF over GST control) with ETV5; 1.43 fold enrichment (6-mer frequency, TF over GST control) in the test with HSF1; 1.03 fold enrichment (6-mer frequency, TF over GST control) in the test with SPIC; 1.15 fold enrichment (6-mer frequency, TF over GST control) with ELF4; 1.28 fold enrichment (6-mer frequency, TF over GST control) in the test with ELK4. Besides, the binding signal with ETV2 was 1.23 fold enrichment (6-mer frequency, TF over GST control); in the test with ELF3 it was 1.45 fold enrichment (6-mer frequency, TF over GST control); with CRX, 1.81 fold enrichment (6-mer frequency, TF over GST control); with ETV1, 1.1 fold enrichment (6-mer frequency, TF over GST control); with ERF it was 1.15 fold enrichment (6-mer frequency, TF over GST control); with ETV3L, 1.2 fold enrichment (6-mer frequency, TF over GST control). The binding signal with ETS2 is 1.19 fold enrichment (6-mer frequency, TF over GST control); with SPDEF, 1.12 fold enrichment (6-mer frequency, TF over GST control); with ETV7, 1.25 fold enrichment (6-mer frequency, TF over GST control); in the test with ELF5 it was 1.04 fold enrichment (6-mer frequency, TF over GST control); with ETV3, 1.07 fold enrichment (6-mer frequency, TF over GST control); with ETV6, 1.19 fold enrichment (6-mer frequency, TF over GST control).
